In PubChem BioAssay AID1210 (NMMLSC, 2008):
Calls of active or inactive are those of the source.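 Rule for the calls: active = blocks over 70% of labeled estradiol binding at 10 µM, or over a set limit at 100 nM; inactive = the rest.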

These compounds were tested against Estrogen receptor beta (Homo sapiens) (UniProt Q92731) (assay: ERbeta ligand binders by competition, primary screen, cell-based, Cos7 ERbeta-GFP, flow cytometry (AID 1210;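 note: 0% = DMSO vehicle wells and 100% = complete loss of labeled estradiol signal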)). Conditions: fluorescent estrogen binding, at 10 µM, hits give high values.
Estrogen receptor beta (Homo sapiens), sequence (Q92731 whole entry, looked up): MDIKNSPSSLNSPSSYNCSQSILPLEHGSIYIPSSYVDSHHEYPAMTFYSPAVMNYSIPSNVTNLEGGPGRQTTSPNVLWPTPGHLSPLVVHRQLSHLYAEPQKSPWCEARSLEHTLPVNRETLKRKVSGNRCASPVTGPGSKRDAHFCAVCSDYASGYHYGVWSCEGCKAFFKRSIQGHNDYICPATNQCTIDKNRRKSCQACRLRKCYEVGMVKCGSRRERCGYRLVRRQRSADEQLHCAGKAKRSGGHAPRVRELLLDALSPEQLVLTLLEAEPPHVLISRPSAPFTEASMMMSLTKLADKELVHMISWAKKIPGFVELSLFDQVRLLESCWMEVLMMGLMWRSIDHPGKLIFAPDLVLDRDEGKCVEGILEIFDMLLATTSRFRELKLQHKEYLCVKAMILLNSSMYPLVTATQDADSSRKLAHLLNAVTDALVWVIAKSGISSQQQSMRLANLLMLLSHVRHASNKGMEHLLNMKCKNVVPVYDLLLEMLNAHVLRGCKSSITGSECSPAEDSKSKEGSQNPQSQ
In the case of `Cn1nnnc1SCC(=O)Nc1nc(-c2ccccc2)c(-c2ccccc2)o1`, the inhibition is reported as 39% (inactive). With `Oc1ccc(-c2nc(-c3ccc(O)c(O)c3)cs2)cc1` the inhibition was 55% (inactive). With `O=C(c1cccc(F)c1)N1CCN(C(=O)c2cc3ncc(Br)cn3n2)CC1` the inhibition was 26% (inactive). `Oc1ccc(-c2[nH]nc(-c3ccccc3)c2-c2nc3ccccc3[nH]2)cc1` was tested, and the inhibition was 33% (inactive). With `COC(=O)c1ccc(CC(=O)c2c(C)cc(O)cc2O)o1` the inhibition was 62% (inactive). In the case of `O=C(COC(=O)CN1C(=O)c2ccccc2C1=O)Nc1ncc(Cl)cc1Cl`, the inhibition is reported as 33% (inactive). For `Cn1nc([N+](=O)[O-])c2c(-c3nc4ccccc4s3)c(N)n(C3CCCCC3)c2c1=O`, the inhibition was 18% (inactive). For `O=C(Nc1cccc(-c2cnc3ccccc3n2)c1)c1cccc(NC(=O)c2ccco2)c1`, the inhibition was 58% (inactive). For `Cc1ccccc1-n1nc(-c2ccc(N)cc2)cc1N`, the inhibition was 25% (inactive). With `COc1cc(O)c2c(=O)c3c(OC)c(O)ccc3oc2c1` the inhibition was 41% (inactive). `O=C1/C(=C\c2ccco2)SC(=S)N1c1ccc(O)cc1` was tested, and the inhibition was 77% (active). For `O=c1c2c([nH]c3ccccc13)C(=C1CCCC1)CC2`, the inhibition was 42% (inactive). For `O=C(Nc1cccc2cccc(NC(=O)c3ccco3)c12)c1ccco1`, the inhibition was 24% (inactive). In the case of `Cc1nc2ccccc2c(=O)n1/N=C/c1c(O)ccc2oc3c(c12)CCCC3`, the inhibition is reported as 47% (inactive). With `O=[N+]([O-])c1ccc(Cl)c2c1C1C=CCC1C(c1ccccn1)N2` (stereo unspecified) the inhibition was 0% (inactive). With `CC(=O)c1ccc(NC(=S)N2CCC(O)CC2)cc1` the inhibition was 41% (inactive).
